The whole screen tested about 5,500 compounds, of which about 2,000 (36%) were called active. Not shown: some 18% with an inconclusive outcome. This is one part of the list. Unmarked numbers belong to inactive results. Cut-off read from the data, not from the text of the source: active = normalized growth mostly below about 0.91 (no sharp cut-off); inconclusive = no clear call, values can overlap the other calls; inactive = mostly above about 0.92.
Experiment: chemical genetic growth profiling, strain panel (AID 1159580);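 note: tested at 20 µM; growth read once vehicle control cultures reached saturation at 30 °C; 1 = growth at the plate median or of vehicle wells; lower values mean less growth of the strain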
Details: S. cerevisiae deletion strains, growth OD
[1] = locus YDL101C, strain DUN1, active compounds read low
[2] = locus YHR030C, strain SLT2, active compounds read low

## Cc1onc(-c2ccccc2)c1NC(=O)Nc1c(Cl)cccc1Cl
Locus YAL013W, strain DEP1, active compounds read low
  normalized growth: 0.995
Locus YBR229C, strain ROT2, active compounds read low
  normalized growth: 0.983
Locus YCL061C, strain MRC1, active compounds read low
  normalized growth: 0.963
[1]
  normalized growth: 0.988
Locus YDL134C, strain PPH21, active compounds read low
  normalized growth: 0.996
Locus YDR150W, strain NUM1, active compounds read low
  normalized growth: 0.973
Locus YEL061C, strain CIN8, active compounds read low
  normalized growth: 0.991
Locus YGR078C, strain PAC10, active compounds read low
  normalized growth: 1
Locus YGR229C, strain SMI1, active compounds read low
  normalized growth: 0.996
[2]
  normalized growth: 0.811
Locus YHR087W, strain rtc3, active compounds read low
  normalized growth: 0.975
Locus YJR043C, strain POL32, active compounds read low
  normalized growth: 0.969
Locus YJR075W, strain HOC1, active compounds read low
  normalized growth: 0.975
Locus YKL190W, strain CNB1, active compounds read low
  normalized growth: 1
Locus YLR039C, strain RIC1, active compounds read low
  normalized growth: 0.668 (active)
Locus YLR058C, strain SHM2 (second series), active compounds read low
  normalized growth: 0.988
Locus YLR085C, strain ARP6, active compounds read low
  normalized growth: 0.946
Locus YLR262C, strain YPT6, active compounds read low
  normalized growth: 0.572 (active)
Locus YML094W, strain GIM5, active compounds read low
  normalized growth: 0.949
Locus YMR219W, strain ESC1, active compounds read low
  normalized growth: 0.991
Locus YMR263W, strain SAP30, active compounds read low
  normalized growth: 0.999
Locus YNL153C, strain GIM3, active compounds read low
  normalized growth: 1.01
Locus YNL298W, strain CLA4 (second series), active compounds read low
  normalized growth: 0.974
Locus YNL322C, strain KRE1, active compounds read low
  normalized growth: 0.976
Locus YNR030W, strain Alg12, active compounds read low
  normalized growth: 0.983
Locus YOL006C, strain TOP1, active compounds read low
  normalized growth: 0.803
Locus YPL055C, strain LGE1, active compounds read low
  normalized growth: 0.997
Locus YPL241C, strain CIN2, active compounds read low
  normalized growth: 0.941
Locus YPR135W, strain CTF4, active compounds read low
  normalized growth: 0.933

## Cc1onc(-c2c(F)cccc2Cl)c1C(=O)NNc1cc(Cl)cc(Cl)c1
Locus YAR019C, strain CDC15, active compounds read low
  normalized growth: 0.987
Locus YBL105C, strain PKC1, active compounds read low
  normalized growth: 0.984
Locus YBR135W, strain CKS1, active compounds read low
  normalized growth: 0.987
Locus YBR136W, strain MEC1, active compounds read low
  normalized growth: 0.985
Locus YBR160W, strain CDC28, active compounds read low
  normalized growth: 0.976
Locus YDL017W, strain CDC7, active compounds read low
  normalized growth: 0.989
Locus YDL028C, strain MPS1, active compounds read low
  normalized growth: 0.986
[1]
  normalized growth: 0.987
Locus YDL108W, strain KIN28, active compounds read low
  normalized growth: 0.976
Locus YDL132W, strain cdc53, active compounds read low
  normalized growth: 0.989
Locus YDL214C, strain PRR2, active compounds read low
  normalized growth: 0.902
Locus YDR052C, strain DBF4, active compounds read low
  normalized growth: 0.99
Locus YDR054C, strain cdc34, active compounds read low
  normalized growth: 0.982
Locus YDR226W, strain ADK1, active compounds read low
  normalized growth: 0.991
Locus YDR477W, strain SNF1, active compounds read low
  normalized growth: 0.931
Locus YER123W, strain YCK3, active compounds read low
  normalized growth: 0.864
Locus YER133W, strain GLC7, active compounds read low
  normalized growth: 0.937
Locus YFL009W, strain cdc4, active compounds read low
  normalized growth: 0.979
Locus YFL029C, strain CAK1, active compounds read low
  normalized growth: 0.977
Locus YFR003C, strain YPI1, active compounds read low
  normalized growth: 0.987
Locus YFR019W, strain FAB1, active compounds read low
  normalized growth: 0.908
Locus YFR028C, strain CDC14, active compounds read low
  normalized growth: 0.976
Locus YGR040W, strain KSS1, active compounds read low
  normalized growth: 0.894
Locus YGR052W, strain FMP48, active compounds read low
  normalized growth: 0.951
Locus YGR092W, strain DBF2, active compounds read low
  normalized growth: 0.937
[2]
  normalized growth: 0.962
Locus YHR079C, strain IRE1, active compounds read low
  normalized growth: 0.939
Locus YHR082C, strain KSP1, active compounds read low
  normalized growth: 0.964
Locus YHR205W, strain SCH9, active compounds read low
  normalized growth: 0.89
Locus YIL147C, strain SLN1, active compounds read low
  normalized growth: 0.989
Locus YJL095W, strain BCK1, active compounds read low
  normalized growth: 0.942
Locus YJL128C, strain PBS2, active compounds read low
  normalized growth: 0.956
Locus YJL157C, strain FAR1, active compounds read low
  normalized growth: 0.916
Locus YJR016C, strain ILV3, active compounds read low
  normalized growth: 0.988
Locus YJR066W, strain TOR1 (second series), active compounds read low
  normalized growth: 0.883
Locus YJR066W, strain TOR1, active compounds read low
  normalized growth: 0.984
Locus YKL048C, strain ELM1, active compounds read low
  normalized growth: 0.878
Locus YKL067W, strain YNK1, active compounds read low
  normalized growth: 0.927
Locus YKL101W, strain HSL1, active compounds read low
  normalized growth: 0.894
Locus YKL193C, strain SDS22, active compounds read low
  normalized growth: 0.98
Locus YKL203C, strain TOR2, active compounds read low
  normalized growth: 0.992
Locus YLR113W, strain HOG1, active compounds read low
  normalized growth: 0.798 (active)
Locus YLR133W, strain CKI1, active compounds read low
  normalized growth: 0.906
Locus YLR403W, strain SFP1, active compounds read low
  normalized growth: 0.901
Locus YML070W, strain DAK1, active compounds read low
  normalized growth: 0.89
Locus YMR001C, strain CDC5, active compounds read low
  normalized growth: 0.98
Locus YMR205C, strain PFK2 (second series), active compounds read low
  normalized growth: 0.936
Locus YMR277W, strain FCP1, active compounds read low
  normalized growth: 0.983
Locus YNL006W, strain LST8, active compounds read low
  normalized growth: 0.984
Locus YNL020C, strain ARK1, active compounds read low
  normalized growth: 0.914
Locus YNL161W, strain CBK1, active compounds read low
  normalized growth: 0.979
Locus YNL183C, strain NPR1, active compounds read low
  normalized growth: 0.935
Locus YNL207W, strain RIO2, active compounds read low
  normalized growth: 0.987
Locus YNL222W, strain SSU72, active compounds read low
  normalized growth: 0.988
Locus YNL307C, strain MCK1 (second series), active compounds read low
  normalized growth: 0.879
Locus YOL078W, strain AVO1, active compounds read low
  normalized growth: 0.978
Locus YOL136C, strain PFK27, active compounds read low
  normalized growth: 0.884
Locus YOR061W, strain CKA2, active compounds read low
  normalized growth: 0.908
Locus YOR119C, strain RIO1, active compounds read low
  normalized growth: 0.972
Locus YOR231W, strain MKK1, active compounds read low
  normalized growth: 0.889
Locus YOR329C, strain SCD5, active compounds read low
  normalized growth: 0.984
Locus YPL031C, strain PHO85, active compounds read low
  normalized growth: 0.936
Locus YPL153C, strain RAD53, active compounds read low
  normalized growth: 0.928
Locus YPL204W, strain HRR25, active compounds read low
  normalized growth: 0.918
Locus YPL209C, strain IPL1, active compounds read low
  normalized growth: 0.979
Locus YPL256C, strain CLN2, active compounds read low
  normalized growth: 0.839 (active)
Locus YPR025C, strain CCL1, active compounds read low
  normalized growth: 0.98
Locus YPR106W, strain ISR1, active compounds read low
  normalized growth: 0.956
Locus YPR111W, strain DBF20, active compounds read low
  normalized growth: 0.955
Strain NNK1, active compounds read low
  normalized growth: 0.955
Strain TSCII, active compounds read low
  normalized growth: 0.986

Reference: PubChem BioAssay AID1159580 (chemical genetic matrix, 2015)
